Source: PubChem BioAssay
Active and inactive are the calls of the source.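 How the source made its calls: active means viability loss from added drug above about 55%, and viability with drug at most 40%, in both replicates (limit read from the data, passing the limit was not always enough); inconclusive means both conditions met in only one replicate; inactive means neither replicate meets both conditions.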

Assay: reversal of MRP1-mediated doxorubicin resistance, pilot screen, H69AR cells, doxorubicin co-treatment (AID 601)
Settings: H69AR cells + 2 uM doxorubicin, CellTiter-Glo, 72 h; at 10 µM; stronger effect = higher value

| Structure (SMILES) | differential viability (reversal) |
| --- | --- |
| O=C(NCCN1CCCCCC1)c1ccc(CS(=O)(=O)c2ccc(Br)cc2)o1 | 7.95% (inactive) |
| Cc1ccc(S(=O)(=O)NCCOC(=O)Nc2sc(=S)n(C)c2C)cc1 | 7.26% (inactive) |
| COc1ccccc1CC(=O)Nc1ccc(OC)c(OC)c1 | 6% (inactive) |
| CCN(CC)C(=O)C1CCCc2c1[nH]c1ccc(Cl)cc21 (stereo not given) | 5.98% (inactive) |
| CCOC(=O)N1CCC(NC(=O)C2CCCN(C(=O)c3cc4sccc4n3C)C2)CC1 (stereo not given) | -0.91% (inactive) |
| CCOC(=O)c1[nH]c(C)c(C(=O)Nc2ccc(Cl)cc2)c1C | -7.14% (inactive) |
| O=C(NC(=O)c1cccc(F)c1)OC[C@@H]1CCCN2CCCC[C@H]12 | 0.59% (inactive) |
| COc1ccccc1-n1c(=O)[nH]c2c(C(N)=O)nc(-c3cccnc3)nc21 | -5.7% (inactive) |
| CC1(C)CC(=O)c2cnc(NC(=O)Cc3ccc(Cl)cc3)nc2C1 | 10.6% (inactive) |
| CC(C)(NC(=O)N1CCCC1)c1cccc(C(C)(C)NC(=O)N2CCCC2)c1 | 5.27% (inactive) |
| COc1ccc(NC(=O)C2CCCN(S(=O)(=O)c3cccc4cccnc34)C2)cc1OC (stereo not given) | -6.73% (inactive) |
| CCOc1ccc(CCN2C(=O)C3C4C=CC(C4)C3C2=O)cc1OCC (stereo not given) | 4.56% (inactive) |
| COc1ccc(S(=O)(=O)N2CCN(c3ccc(C)cc3C)CC2)cc1OC | -0.96% (inactive) |
| O=C(C1CCN(c2nnc(-n3cccc3)s2)CC1)N1CCc2ccccc2C1 | 1.77% (inactive) |
| CCOc1cc(C2C3=C(CCCC3=O)N(C)C3=C2C(=O)CCC3)cc(Cl)c1O | 12.8% (inactive) |
| O=C(OCN1C(=O)c2ccccc2C1=O)C1CCCCC1 | -12.9% (inactive) |
| Cc1ccc2cccc(SCC(=O)N3CCOCC3)c2n1 | -0.48% (inactive) |
| c1ccn2c(SCc3ccc4c(c3)OCCO4)nnc2c1 | 0.37% (inactive) |
| c1ccc(C(Cc2nc(-c3ccccn3)no2)c2ccccc2)cc1 | -11.8% (inactive) |
| COC(=O)C(C)Sc1nnc2n(-c3cccc(C)c3)c(=O)c3c4c(sc3n12)CCCC4 (stereo not given) | 64.7% (active) |

| Structure (SMILES) | differential viability (reversal) |
| --- | --- |
| Cc1ccc(-c2noc(CN3C(C)CCCC3C)n2)cc1 (stereo not given) | 5.67% (inactive) |
| CCn1c(SCC(=O)Nc2ccc(Cl)cc2)nnc1C1CC1 | 11.1% (inactive) |
| COc1ccc(C2CC(c3ccco3)n3ncnc3N2)cc1 (stereo not given) | -3.17% (inactive) |
| COc1ccc(NC(=O)c2cc(C3CC3)on2)c(OC)c1 | -7.87% (inactive) |
| COc1cc(OC)c2c(c1)OC(c1ccc(OC)c(OC)c1)C(O)C2=O (stereo not given) | 12.9% (inactive) |
| N#CCCN(Cc1cccnc1)C(=O)Nc1ccc(Cl)c(Cl)c1 | 9.8% (inactive) |
| O=C(c1cccc(F)c1)N1CCc2ccccc21 | 3.25% (inactive) |
| COc1ccc(NC(=O)C2CCCCN2S(=O)(=O)c2ccc(F)cc2)cc1 (stereo not given) | -12.1% (inactive) |
| CCN(CC)C(=O)Cn1ncc2c1-c1ccccc1OC2 | 15.7% (inactive) |
| Cn1c(=O)oc2cc(S(=O)(=O)NC3CCN(Cc4ccccc4)CC3)ccc21 | 14.4% (inactive) |
| COCCOC(=O)c1[nH]c2c(c1C)C(=O)CC(c1ccco1)C2 (stereo not given) | -37.2% (inactive) |
| COc1ccccc1NC(=O)N(C1CCCC1)C1CCN(C(C)=O)CC1 | 0.61% (inactive) |
| COc1cc(C(=O)Nc2cccc(-c3nncn3C)c2)cc(OC)c1OC | 7.79% (inactive) |
| CCCCN(CC)CCNC(=O)c1cc2c(C)nc3ccccc3c2o1 | 2.99% (inactive) |
| Clc1ccc(SCCCCn2ccnc2)cc1 | 10.9% (inactive) |
| CCOC(=O)N1CCC(N2C(=O)c3ccccc3C2Nc2cc(Cl)c(OC)cc2OC)CC1 (stereo not given) | 14% (inactive) |
| O=C(Cn1nc(Cc2cccnc2)c2ccccc2c1=O)NCC1CCCO1 (stereo not given) | -3.21% (inactive) |
| CCn1cc(SCC(=O)NCC2CCCO2)c2ccccc21 (stereo not given) | -9.37% (inactive) |
| Cc1noc(C)c1S(=O)(=O)N1CCN(Cc2ccc3c(c2)OCO3)CC1 | 9.66% (inactive) |
| CCOC(=O)c1ccc(N2Cc3cc(C)c(C)cc3C2)cc1O | 4.4% (inactive) |

Same assay, conditions: H69AR cells + 2 uM doxorubicin, CellTiter-Glo, 72 h; measured here: viability with 2 uM doxorubicin; at 10 µM; stronger effect = lower value

| Structure (SMILES) | viability |
| --- | --- |
| O=C(NCCN1CCCCCC1)c1ccc(CS(=O)(=O)c2ccc(Br)cc2)o1 | 83.1% |
| Cc1ccc(S(=O)(=O)NCCOC(=O)Nc2sc(=S)n(C)c2C)cc1 | 94.1% |
| COc1ccccc1CC(=O)Nc1ccc(OC)c(OC)c1 | 83.6% |
| CCN(CC)C(=O)C1CCCc2c1[nH]c1ccc(Cl)cc21 (stereo not given) | 70.6% |
| CCOC(=O)N1CCC(NC(=O)C2CCCN(C(=O)c3cc4sccc4n3C)C2)CC1 (stereo not given) | 95.7% |
| CCOC(=O)c1[nH]c(C)c(C(=O)Nc2ccc(Cl)cc2)c1C | 93% |
| O=C(NC(=O)c1cccc(F)c1)OC[C@@H]1CCCN2CCCC[C@H]12 | 95.9% |
| COc1ccccc1-n1c(=O)[nH]c2c(C(N)=O)nc(-c3cccnc3)nc21 | 75.6% |
| CC1(C)CC(=O)c2cnc(NC(=O)Cc3ccc(Cl)cc3)nc2C1 | 89.6% |
| CC(C)(NC(=O)N1CCCC1)c1cccc(C(C)(C)NC(=O)N2CCCC2)c1 | 90.3% |
| COc1ccc(NC(=O)C2CCCN(S(=O)(=O)c3cccc4cccnc34)C2)cc1OC (stereo not given) | 74.2% |
| CCOc1ccc(CCN2C(=O)C3C4C=CC(C4)C3C2=O)cc1OCC (stereo not given) | 83.4% |
| COc1ccc(S(=O)(=O)N2CCN(c3ccc(C)cc3C)CC2)cc1OC | 98.2% |
| O=C(C1CCN(c2nnc(-n3cccc3)s2)CC1)N1CCc2ccccc2C1 | 76.1% |
| CCOc1cc(C2C3=C(CCCC3=O)N(C)C3=C2C(=O)CCC3)cc(Cl)c1O | 91.5% |
| O=C(OCN1C(=O)c2ccccc2C1=O)C1CCCCC1 | 100% |
| Cc1ccc2cccc(SCC(=O)N3CCOCC3)c2n1 | 91.2% |
| c1ccn2c(SCc3ccc4c(c3)OCCO4)nnc2c1 | 91.7% |
| c1ccc(C(Cc2nc(-c3ccccn3)no2)c2ccccc2)cc1 | 107% |
| COC(=O)C(C)Sc1nnc2n(-c3cccc(C)c3)c(=O)c3c4c(sc3n12)CCCC4 (stereo not given) | 18.4% |

| Structure (SMILES) | viability |
| --- | --- |
| Cc1ccc(-c2noc(CN3C(C)CCCC3C)n2)cc1 (stereo not given) | 83.7% |
| CCn1c(SCC(=O)Nc2ccc(Cl)cc2)nnc1C1CC1 | 63.7% |
| COc1ccc(C2CC(c3ccco3)n3ncnc3N2)cc1 (stereo not given) | 98.6% |
| COc1ccc(NC(=O)c2cc(C3CC3)on2)c(OC)c1 | 99.1% |
| COc1cc(OC)c2c(c1)OC(c1ccc(OC)c(OC)c1)C(O)C2=O (stereo not given) | 78% |
| N#CCCN(Cc1cccnc1)C(=O)Nc1ccc(Cl)c(Cl)c1 | 81.4% |
| O=C(c1cccc(F)c1)N1CCc2ccccc21 | 95.6% |
| COc1ccc(NC(=O)C2CCCCN2S(=O)(=O)c2ccc(F)cc2)cc1 (stereo not given) | 101% |
| CCN(CC)C(=O)Cn1ncc2c1-c1ccccc1OC2 | 84.7% |
| Cn1c(=O)oc2cc(S(=O)(=O)NC3CCN(Cc4ccccc4)CC3)ccc21 | 93.2% |
| COCCOC(=O)c1[nH]c2c(c1C)C(=O)CC(c1ccco1)C2 (stereo not given) | 60.9% |
| COc1ccccc1NC(=O)N(C1CCCC1)C1CCN(C(C)=O)CC1 | 87.6% |
| COc1cc(C(=O)Nc2cccc(-c3nncn3C)c2)cc(OC)c1OC | 81.2% |
| CCCCN(CC)CCNC(=O)c1cc2c(C)nc3ccccc3c2o1 | 82.4% |
| Clc1ccc(SCCCCn2ccnc2)cc1 | 88.3% |
| CCOC(=O)N1CCC(N2C(=O)c3ccccc3C2Nc2cc(Cl)c(OC)cc2OC)CC1 (stereo not given) | 64.2% |
| O=C(Cn1nc(Cc2cccnc2)c2ccccc2c1=O)NCC1CCCO1 (stereo not given) | 95.4% |
| CCn1cc(SCC(=O)NCC2CCCO2)c2ccccc21 (stereo not given) | 94.9% |
| Cc1noc(C)c1S(=O)(=O)N1CCN(Cc2ccc3c(c2)OCO3)CC1 | 85.7% |
| CCOC(=O)c1ccc(N2Cc3cc(C)c(C)cc3C2)cc1O | 92.9% |
